Laboratory results: PubChem BioAssay AID1159580 (chemical genetic matrix, 2015)
Where “and” joins values, the source holds several entries; their conditions need not be identical. Equal values may be shown once. In all, about 5,500 compounds went through this assay and about 2,000 (36%) were called active. Roughly 18% stayed inconclusive and do not appear here. Rule as the data show it: active = normalized growth mostly below about 0.91 (no sharp cut-off); inconclusive = no clear call, values can overlap the other calls; inactive = mostly above about 0.92. This is one part of the list.

Assay: chemical genetic growth profiling, strain panel (AID 1159580);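 also: tested at 20 µM; growth read once vehicle control cultures reached saturation at 30 °C; 1 = growth at the plate median or of vehicle wells; lower values mean less growth of the strain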
Conditions: S. cerevisiae deletion strains, growth OD
[1] = locus YHR030C, strain SLT2, hits give low values
[2] = locus YHR079C, strain IRE1, hits give low values
[3] = locus YJL095W, strain BCK1, hits give low values
[4] = locus YJR066W, strain TOR1, hits give low values
[5] = locus YLR113W, strain HOG1, hits give low values
[6] = locus YNL183C, strain NPR1, hits give low values
[7] = locus YOR231W, strain MKK1, hits give low values
[8] = locus YPL256C, strain CLN2, hits give low values

Measured: normalized growth

COc1cc(C(=O)O)cc(OC)c1O
inactive: locus YBR021W, strain FUR4, hits give low values 1.08 | locus YBR229C, strain ROT2, hits give low values 0.951 | locus YCL029C, strain bik1, hits give low values 0.976 | locus YDL035C, strain GPR1, hits give low values 1.01 | locus YDL074C, strain BRE1, hits give low values 0.961 | locus YDL101C, strain DUN1, hits give low values 0.982 | locus YDL185W, strain tfp1, hits give low values 0.987 | locus YDL192W, strain arf1, hits give low values 0.98 | locus YDR101C, strain arx1, hits give low values 0.972 | locus YDR150W, strain NUM1, hits give low values 0.979 | locus YDR162C, strain NBP2, hits give low values 1.01 | locus YDR318W, strain mcm21, hits give low values 1 | locus YDR388W, hits give low values 0.978 | locus YDR502C, strain sam2, hits give low values 0.982 | locus YEL061C, strain CIN8, hits give low values 0.986 | locus YER110C, hits give low values 0.977 | locus YER155C, strain BEM2, hits give low values 1 | locus YER167W, strain BCK2, hits give low values 1 | locus YGL078C, strain dbp3, hits give low values 0.986 | locus YGL086W, strain mad1, hits give low values 0.978 | locus YGL248W, strain PDE1, hits give low values 0.985 | locus YGR135W, strain pre9, hits give low values 1.05 | locus YGR229C, strain SMI1, hits give low values 1.01 | locus YGR252W, strain gcn5, hits give low values 1.04 | [1] 1.04 and 0.994 | locus YHR079C, strain IRE1 (second series), hits give low values 0.977 | [2] 1.02 | locus YHR094C, strain hxt1, hits give low values 0.984 | locus YHR129C, strain ARP1, hits give low values 0.997 | locus YHR200W, strain rpn10, hits give low values 0.98 | locus YIL066C, strain RNR3, hits give low values 0.981 | locus YIL073C, strain SPO22, hits give low values 0.983 | locus YIL125W, strain kgd1, hits give low values 0.987 | locus YIR030C, strain dcg1, hits give low values 0.988 | [3] 1.03 and 0.981 | locus YJL134W, strain LCB3, hits give low values 0.994 | locus YJL168C, strain set2, hits give low values 0.975 | locus YJL187C, strain SWE1 (second series), hits give low values 0.971 | locus YJR043C, strain POL32, hits give low values 0.991 | [4] 0.96 | locus YJR075W, strain HOC1, hits give low values 0.997 | locus YKL009W, strain mrt4, hits give low values 0.983 | locus YKL068W, hits give low values 0.989 | locus YKL085W, strain MDH1 (second series), hits give low values 0.983 | locus YKL085W, strain MDH1, hits give low values 0.983 | locus YKR001C, strain vps1, hits give low values 0.981 | locus YLR039C, strain RIC1, hits give low values 0.952 | locus YLR058C, strain SHM2, hits give low values 0.98 | locus YLR102C, strain apc9, hits give low values 0.985 | [5] 1.01 | locus YLR262C, strain YPT6, hits give low values 0.963 | locus YLR268W, strain sec22, hits give low values 0.991 | locus YLR330W, strain CHS5, hits give low values 0.996 | locus YLR342W, strain FKS1 (second series), hits give low values 1.05 | locus YLR371W, strain rom2, hits give low values 0.965 | locus YLR418C, strain cdc73, hits give low values 1.01 | locus YML016C, strain PPZ1, hits give low values 0.984 | locus YML032C, strain rad52, hits give low values 0.975 | locus YML124C, strain tub3, hits give low values 0.979 | locus YMR078C, strain ctf18, hits give low values 0.977 | locus YMR223W, strain ubp8, hits give low values 1.04 | locus YMR307W, strain GAS1, hits give low values 1.01 | locus YNL067W, strain RPL9B, hits give low values 0.962 | locus YNL128W, strain TEP1, hits give low values 0.989 | [6] 0.979 | locus YNL233W, strain BNI4, hits give low values 0.982 | locus YNL250W, strain rad50, hits give low values 0.976 | locus YNL271C, strain bni1, hits give low values 0.987 | locus YNL298W, strain CLA4, hits give low values 0.994 | locus YNL307C, strain MCK1, hits give low values 0.987 | locus YNR052C, strain pop2, hits give low values 0.993 | locus YOL012C, strain htz1 1.1 | locus YOL147C, strain pex11, hits give low values 0.984 | locus YOR061W, strain CKA2, hits give low values 0.964 | locus YOR069W, strain VPS5, hits give low values 0.995 | locus YOR136W, strain idh2, hits give low values 0.971 | locus YOR144C, strain elg1, hits give low values 0.991 | locus YOR184W, strain ser1, hits give low values 0.992 | [7] 1.04 | locus YOR316C, strain cot1, hits give low values 0.97 | locus YPL241C, strain CIN2, hits give low values 0.999 | [8] 1.04 | locus YPR119W, strain clb2, hits give low values 0.97 | locus YPR141C, strain kar3, hits give low values 0.969 | locus YPR163C, strain tif3, hits give low values 0.989 | locus YPR167C, strain met16, hits give low values 0.988 | strain wtn01, hits give low values 1

O=C(O)c1cc(=O)c(O)c2c(O)c(O)c(O)cc2c1
active: locus YAL021C, strain ccr4, hits give low values 0.0892 | locus YAL026C, strain drs2, hits give low values 0.216 | locus YAL030W, strain snc1, hits give low values 0.757 | locus YBL061C, strain skt5, hits give low values 0.639 | locus YBR009C, strain hhf1, hits give low values 0.694 | locus YBR023C, strain chs3, hits give low values 0.549 | locus YBR171W, strain sec66, hits give low values 0.812 | locus YBR231C, strain swc5, hits give low values 0.483 | locus YBR279W, strain paf1, hits give low values 0.754 | locus YCL011C, strain gbp2, hits give low values 0.72 | locus YCL016C, strain dcc1, hits give low values 0.809 | locus YCL061C, strain MRC1, hits give low values 0.651 | locus YCL069W, strain vba3, hits give low values 0.69 | locus YCR088W, strain abp1, hits give low values 0.707 | locus YDL040C, strain nat1, hits give low values 0.906 | locus YDR001C, strain nth1, hits give low values 0.846 | locus YDR069C, strain doa4, hits give low values 0.161 | locus YDR137W, strain rgp1, hits give low values 0.142 | locus YDR159W, strain sac3, hits give low values 0.134 | locus YDR195W, strain ref2 0.481 | locus YDR297W, strain sur2, hits give low values 0.729 | locus YDR334W, strain swr1, hits give low values 0.353 | locus YDR335W, strain msn5, hits give low values 0.128 | locus YDR392W, strain spt3, hits give low values 0.708 | locus YEL003W, strain gim4, hits give low values 0.511 | locus YEL037C, strain rad23, hits give low values 0.552 | locus YEL061C, strain CIN8 (second series), hits give low values 0.756 | locus YER015W, strain faa2, hits give low values 0.488 | locus YER016W, strain bim1, hits give low values 0.84 | locus YER111C, strain swi4, hits give low values 0.14 | locus YER155C, strain BEM2 (second series), hits give low values 0.432 | locus YFR010W, strain ubp6, hits give low values 0.374 | locus YGL167C, strain pmr1, hits give low values 0.558 | locus YGL173C, strain kem1, hits give low values 0.352 | locus YGL240W, strain doc1, hits give low values 0.869 | locus YGL253W, strain hxk2, hits give low values 0.545 | locus YHR013C, strain ard1, hits give low values 0.546 | locus YHR027C, strain rpn1, hits give low values 0.422 | [1] 0.581 | [2] 0.546 | locus YHR142W, strain chs7, hits give low values 0.363 | locus YJL092W, strain hpr5, hits give low values 0.728 | locus YJL095W, strain BCK1 (second series), hits give low values 0.604 | [3] 0.575 | locus YJL115W, strain asf1, hits give low values 0.771 | locus YJL129C, strain trk1, hits give low values 0.235 | locus YJL154C, strain vps35, hits give low values 0.768 | locus YJL164C, strain tpk1, hits give low values 0.666 | locus YJL166W, strain qcr8, hits give low values 0.743 | locus YJL187C, strain SWE1, hits give low values 0.737 | [4] 0.312 | locus YKL160W, strain elf1, hits give low values 0.777 | locus YKR026C, strain gcn3, hits give low values 0.854 | locus YLL001W, strain dnm1, hits give low values 0.548 | locus YLL026W, hits give low values 0.804 | locus YLL041C, strain sdh2, hits give low values 0.897 | locus YLR027C, strain aat2, hits give low values 0.718 | [5] 0.525 | locus YLR221C, strain rsa3, hits give low values 0.685 | locus YLR258W, strain gsy2, hits give low values 0.787 | locus YLR262C, strain YPT6 (second series), hits give low values 0.483 | locus YLR320W, strain mms22, hits give low values 0.56 | locus YLR342W, strain FKS1, hits give low values 0.538 | locus YLR357W, strain rsc2, hits give low values 0.593 | locus YLR370C, strain arc18, hits give low values 0.347 | locus YLR384C, strain iki3, hits give low values 0.642 | locus YML120C, strain ndi1, hits give low values 0.193 | locus YMR058W, strain fet3, hits give low values 0.275 | locus YMR129W, hits give low values 0.815 | locus YMR205C, strain PFK2, hits give low values 0.547 | locus YMR231W, strain pep5, hits give low values 0.169 | locus YNL071W, strain lat1, hits give low values 0.873 | [6] 0.243 | locus YNL209W, strain ssb2, hits give low values 0.273 | locus YNL248C, strain rpa49, hits give low values 0.725 | locus YNL322C, strain KRE1 (second series), hits give low values 0.208 | locus YNR049C, strain mso1, hits give low values 0.79 | locus YOR001W, strain rrp6, hits give low values 0.544 | locus YOR070C, strain gyp1, hits give low values 0.849 | locus YOR080W, strain dia2, hits give low values 0.387 | locus YOR083W, strain WHI5, hits give low values 0.645 | locus YOR106W, strain vam3, hits give low values 0.295 | [7] 0.615 | locus YOR265W, strain rbl2, hits give low values 0.771 | locus YOR270C, strain vph1, hits give low values 0.198 | locus YOR290C, strain snf2, hits give low values 0.0962 | locus YPL051W, strain arl3, hits give low values 0.465 | locus YPL078C, strain atp4, hits give low values 0.124 | locus YPL106C, strain sse1, hits give low values 0.723 | locus YPL240C, strain hsp82, hits give low values 0.872 | [8] 0.567
inactive: locus YDL005C, strain med2, hits give low values 0.953 | locus YGL227W, strain vid30, hits give low values 0.944 | locus YKR091W, strain srl3, hits give low values 0.934 | locus YMR125W, strain sto1, hits give low values 0.89
